aDG glyco act: activators of alpha-DG glycosylation, primary screen, uHTS, Pro5-aDG cells, AlphaScreen. alpha-DG glycosylation AlphaScreen (IIH6); 0% Pro5, 100% B10-LARGE cell signal. activation, % at 10 µM. hit rate 0.22% among 360,000;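 active means activation of at least 8% versus controls, or a plate z-score of at least 8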;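 further: Pro5 are CHO cells carrying HIG-tagged alpha-DG that lacks glycosylation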
FAS-TE inh: FAS thioesterase domain inhibitors, primary screen, biochemical, fluorescence intensity, uHTS | Fatty acid synthase (Homo sapiens), P49327 | recombinant FAS-TE, OMFH fluorogenic substrate, fluorescence endpoint | inhibition, % at 15 µM | hit rate 0.67% among 360,000 | AID 602261, 2012;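 active means compounds whose normalised, plate-corrected inhibition of enzyme fluorescence in the single-dose primary screen is 50% or more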;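 further: 0% = DMSO with enzyme and 100% = substrate without enzyme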
GRIN3A LBD mod: binders of NR3A ligand-binding domain, primary screen, biophysical, differential scanning fluorimetry, uHTS; Glutamate receptor ionotropic, NMDA 3A (GRIN3A) ligand-binding domain; NR3A LBD differential scanning fluorimetry, Tm shift; 0% = protein alone, 100% = glycine-bound protein; Tm shift relative to glycine control, % at 25 µM; hit rate 2.5% among 340,000;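 active means melting temperature shift of at least 10% of the positive control shift, at one fixed dose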
ADAM10 inh: human ADAM10 inhibitors, primary screen, biochemical, QFRET, HTS. AID 720582, 2013. hit rate 0.62% among 370,000. inhibition, % at 7 µM. recombinant ADAM10, EDANS/DABCYL FRET peptide cleavage, 3 h;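 active means inhibition above a per-campaign cutoff equal to the mean of compounds falling between control-based bounds plus 3 SD, cut at about 20% in these data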;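 further: 0% = DMSO wells while the 100% control is not disclosed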
Target sequence (O14672 214-748 limits assumed): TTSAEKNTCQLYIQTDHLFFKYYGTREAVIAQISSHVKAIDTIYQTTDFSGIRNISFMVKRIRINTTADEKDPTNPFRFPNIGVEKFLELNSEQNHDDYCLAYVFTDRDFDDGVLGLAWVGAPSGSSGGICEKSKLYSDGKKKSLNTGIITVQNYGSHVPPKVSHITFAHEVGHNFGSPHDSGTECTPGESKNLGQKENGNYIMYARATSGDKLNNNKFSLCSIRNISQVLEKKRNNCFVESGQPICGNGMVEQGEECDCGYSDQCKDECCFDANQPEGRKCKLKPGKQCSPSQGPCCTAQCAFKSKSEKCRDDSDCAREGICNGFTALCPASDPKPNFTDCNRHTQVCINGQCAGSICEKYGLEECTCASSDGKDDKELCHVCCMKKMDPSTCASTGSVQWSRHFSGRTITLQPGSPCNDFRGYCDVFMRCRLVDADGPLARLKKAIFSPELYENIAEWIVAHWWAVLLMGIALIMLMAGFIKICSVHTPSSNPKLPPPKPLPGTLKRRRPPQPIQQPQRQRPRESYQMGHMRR
ADAM17 inh: ADAM17 inhibitors, primary screen, biochemical, QFRET | hit rate 0.83% among 370,000 | inhibition, % at 6.95 µM | Disintegrin and metalloproteinase domain-containing protein 17 (Homo sapiens), P78536 | recombinant ADAM17, EDANS/DABCYL FRET peptide cleavage;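 active means inhibition above the mean of compounds lying between control limits plus 3 SD, set per campaign, cut at about 8.5% in these data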;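 further: 0% = DMSO-only wells as the low control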
ADAM10 ctr: ADAM10 inhibitors, counter-screen for ADAM17 exosite inhibitor project, biochemical, FRET, human ADAM10 | AID 743256, 2014 | hit rate 47% among 2,900 | recombinant ADAM10, EDANS/DABCYL FRET peptide cleavage, 3 h | inhibition, % at 6.95 µM | shares compounds with ADAM17 inh;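 active means mean inhibition over the triplicate runs exceeds the activity threshold set in the earlier primary screen, cut at about 20% in these data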;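 further: 0% = DMSO wells and 100% = marimastat wells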
ADAM17 confirm: ADAM17 inhibitors, hit retest, confirmation, biochemical, QFRET peptide cleavage. shares compounds with ADAM17 inh. recombinant ADAM17, EDANS/DABCYL QFRET peptide cleavage. inhibition, % at 6.95 µM. hit rate 65% among 2,900. AID 743257, 2014;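 active means mean inhibition across replicates above the hit cutoff set in the primary screen, cut at about 8.5% in these data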;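 further: 0% = DMSO wells and 100% = marimastat wells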
Starred values were filed as active, the others as inactive; / = no result shown. A selection: hits, their analogues and other compounds. The true share with any hit is near 4%.

SMILES	aDG glyco act	FAS-TE inh	GRIN3A LBD mod	ADAM10 inh	ADAM17 inh	ADAM10 ctr	ADAM17 confirm
Cc1ccc(C)c(NC(=O)CSc2nnc(-c3cc(C)[nH]n3)n2N)c1	0	-6	0	-4	11*	-3	-2
O=C(N/N=C/c1cccnc1)c1ccc([N+](=O)[O-])cc1	0	1	-1	14	8.9*	12	9.0*
CC1(C)CC2CC(C)(CN2C(=O)COC(=O)c2cccc(O)c2)C1 (stereo not given)	0	-2	-1	-7	-2	/	/
C=CC[C@@H](Cc1ccc(F)cc1)C(=O)OC[C@@H]1CCCN1C(=O)[C@H](CC=C)CC(=O)N(CCO)Cc1ccccc1	0	18	1	19	10*	6	7
CC(O)[C@H]1CNC(=O)C(=O)N1CC1CCCCC1 (stereo not given in full)	0	-10	1	2	0	/	/
COc1cccc(N)c1	/	/	/	-9	0	/	/
O=C(/C=C/c1ccccc1Cl)Nc1cccc(O)c1	1	6	30*	6	9.2*	2	4
CCCc1cc(C(=O)N2CCN(c3ccc(C(F)(F)F)cn3)CC2)sc1C	0	28	-2	16	12*	21*	14*
CCOC(=O)c1c(C)[nH]c(C)c1C(=O)CSc1nc2ccccc2c(=O)n1-c1ccc(F)cc1	0	22	-5	19	10*	22*	15*
Cc1cccc(NS(=O)(=O)c2ccc(C(=O)NCC3(N4CCCCC4)CCCCC3)cc2)c1C	0	-6	-1	-20	-1	/	/
O=S(=O)(c1ccccc1F)N1CCC(c2nc3ccccc3o2)CC1	/	/	/	-3	9.1*	13	4
OC(COc1ccc2ccccc2c1)CN1CCCC1 (stereo not given)	0	-6	-3	-8	-2	/	/
CCCC1(CCC)NC(=O)N(CC(=O)Nc2ccc(Cl)c(S(=O)(=O)N3CCOCC3)c2)C1=O	0	-2	-2	16	15*	3	2
Cc1ccc(S(=O)(=O)NCC(=O)OCC(=O)c2ccc(Br)s2)cc1	0	-4	-3	2	3	/	/
CC1(c2ccc3c(c2)OCCCO3)NC(=O)N(CC(=O)NCCc2ccccc2)C1=O (stereo not given)	0	-6	-1	-8	-5	/	/
O=C(c1ccccc1)N1CCCC(C(=O)N2CCCCCC2)C1 (stereo not given)	0	-4	-3	-2	1	/	/
CN(CC(=O)Nc1cccc(F)c1)C(=O)c1cccc2ccccc12	0	6	-2	4	2	/	/
Cc1cccc(N2CCN(c3ccc(N4C(=O)CCCC4=O)cc3[N+](=O)[O-])CC2)c1C	1	-7	-5	2	14*	10	8
CS(=O)(=O)c1ccccc1-c1nc(-c2ccc(C(F)(F)F)cc2)no1	0	16	-33	18	8.7*	9	5
CCC/C=C/c1ccc(CN2C(C(C)C)C(=O)N(Cc3cn(CCC4OCCO4)nn3)CCS2(=O)=O)cc1 (stereo not given)	0	13	/	12	11*	30*	17*
CC(C)c1ccc(S(=O)(=O)Nc2ccc3c(c2)OCO3)cc1	0	17	0	8	12*	8	6
CN(c1ccccc1C(=O)NCC1CCCO1)S(C)(=O)=O (stereo not given)	0	-6	-1	-11	-3	/	/
COc1ccc(S[C@]2(C(=O)N3CCN(C(C)=O)CC3)CC(=O)N(C(=O)CCc3ccccc3)[C@@H]2c2ccc(OC)cc2)cc1	/	/	/	19	16*	24*	13*
CC(=O)Nc1cccc(NC(=O)c2cccc(S(=O)(=O)N3CCN(Cc4ccccc4)CC3)c2)c1	0	2	-7	19	20*	15	12*
O=C(CSc1cccc(C(F)(F)F)c1)NC(=O)c1ccccc1	0	-2	3	6	8.7*	0	6
SMILES	aDG glyco act	FAS-TE inh	GRIN3A LBD mod	ADAM10 inh	ADAM17 inh	ADAM10 ctr	ADAM17 confirm
O=C(COC(=O)CNS(=O)(=O)c1cccc(Br)c1)Nc1ccccc1Sc1ccccc1	0	-7	1	15	9.9*	27*	15*
CC(C)(C)NC(=O)C(c1ccc(O)cc1)N(Cc1ccco1)C(=O)Cn1nnc(-c2cccs2)n1 (stereo not given)	0	4	1	7	1	/	/
CCCn1c(SCC(=O)c2cc(C)c(C)cc2C)n[nH]c1=O	0	-8	3	5	-1	/	/
O=C1C(Cc2ccccc2)Nc2ncnc(N3CCN(c4ccccc4)CC3)c2N1Cc1ccccc1 (stereo not given)	0	7	-2	6	-2	/	/
CN(C)S(=O)(=O)c1cc([N+](=O)[O-])ccc1N1CCCCCC1	0	11	-1	13	10*	18	11*
O=C(CSC1CC(=O)N(CCc2ccccc2)C1=O)Nc1ccc(Br)cc1 (stereo not given)	0	10	-5	12	9.3*	10	8
Cc1ccc([C@H]2C[C@@H](O)[C@H](n3cc(-c4ccc(F)cc4)nn3)CN2C(=O)C2CCCCC2)cc1	0	19	/	12	10*	29*	15*
COc1c(OC(C)=O)ccc(/C=C/c2ccc3ccccc3n2)c1[N+](=O)[O-]	0	59*	2	17	17*	25*	14*
COc1ccc(CNC(=O)C2(CC3CC(c4ccccc4)=NO3)CCN(C(=O)C3(C)CC3)CC2)cc1 (stereo not given)	0	-6	-1	7	8.7*	1	5
CCOC(=O)c1c(C)n(C)c2cc(-c3ccc(C)cc3)c(O)cc12	0	-1	1	-17	-6	/	/
COc1ccc(C2CC(=O)Oc3cc(O)cc(O)c32)cc1 (stereo not given)	0	-5	-4	-14	1	/	/
